{"source": "PubChem BioAssay", "note": "A number with no mark means an inactive call. No rule for the calls is given here.", "data": [{"target": "Pantothenate synthetase (Mycobacterium tuberculosis (strain ATCC 25618 / H37Rv)) (UniProt P9WIL5)", "sequence (P9WIL5 whole entry, looked up)": "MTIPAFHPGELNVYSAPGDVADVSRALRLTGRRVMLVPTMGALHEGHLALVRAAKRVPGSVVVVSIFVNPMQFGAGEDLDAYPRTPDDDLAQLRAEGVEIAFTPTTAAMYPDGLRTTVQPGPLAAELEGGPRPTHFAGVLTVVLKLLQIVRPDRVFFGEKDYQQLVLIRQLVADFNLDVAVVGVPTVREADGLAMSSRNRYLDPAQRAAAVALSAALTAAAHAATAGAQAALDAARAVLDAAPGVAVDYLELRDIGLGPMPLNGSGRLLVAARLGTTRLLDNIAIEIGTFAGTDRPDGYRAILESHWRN", "assay": "Coupled enzyme confirmation of inhibitors against recombinant Mtb PanC (AID 375);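 also: 0% = full reaction with vehicle and 100% = no enzyme background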", "details": "coupled enzyme assay; at 10 µM, stronger effect = higher value", "units": {"inhibition": "%"}, "values": [{"smiles": "COc1ccc2c(C(F)(F)F)cc(=O)oc2c1C", "inhibition": 1}, {"smiles": "CC(C(=O)N1CCCCC1)n1sc2ccccc2c1=O", "note": "(stereo not given)", "inhibition": 0}, {"smiles": "Nc1ccc(S(=O)(=O)Nc2ccccn2)cc1", "inhibition": 0}, {"smiles": "COc1ccc(C(=O)Nc2ccc(S(=O)(=O)NC(C)=O)cc2)cc1", "inhibition": 0}, {"smiles": "COC(=O)c1sccc1NC(=O)c1ccncc1", "inhibition": 6}, {"smiles": "CCOC(=O)C1CCN(CC(=O)c2c(C)[nH]c3ccccc23)CC1", "inhibition": 1}, {"smiles": "CCOC(=O)C1CCN(Cc2ccc(F)c(Br)c2)CC1", "inhibition": 0}, {"smiles": "Cc1ccc2nsnc2c1S(=O)(=O)N(Cc1cc2cccc(C)c2[nH]c1=O)CC1CCCO1", "note": "(stereo not given)", "inhibition": 0}, {"smiles": "CC1CCc2cc(F)cc3c(=O)c(C(=O)O)cn1c23", "note": "(stereo not given)", "inhibition": 2}, {"smiles": "Cc1cccc(-n2c(Cc3cc(=O)[nH]c(=O)[nH]3)nnc2SCC(=O)NCc2ccco2)c1", "inhibition": 4}, {"smiles": "COCCOC(=O)c1[nH]c2c(c1C)C(=O)CC(c1ccc(N(C)C)cc1)C2", "note": "(stereo not given)", "inhibition": 0}, {"smiles": "COc1ccc(NC(=O)CSc2nc3c(c(=O)n2-c2ccccc2OC)SCC3)cc1", "inhibition": 3}, {"smiles": "COc1cccc(C=Nc2ccc3c(c2)OCCO3)c1O", "inhibition": 3}, {"smiles": "CN1CC[n+]2cnc3ccccc3c21", "inhibition": 1}, {"smiles": "O=C(C1CCCN(S(=O)(=O)c2cnc[nH]2)C1)N1CC(=O)N(CCc2ccccc2)C(=O)C1", "note": "(stereo not given)", "inhibition": 0}, {"smiles": "COc1ccc(C2CC(=O)C3=C(C2)Nc2ccccc2N(C(=O)C2CC2)C3c2cccnc2)cc1OC", "note": "(stereo not given)", "inhibition": 8}, {"smiles": "CN1[C@@H](CC(=O)c2ccccc2)CCC[C@H]1C[C@H](O)c1ccccc1", "inhibition": 8}, {"smiles": "CC1Cc2ccccc2N1NC(=O)c1ccc(Cl)c(S(N)(=O)=O)c1", "note": "(stereo not given)", "inhibition": 0}, {"smiles": "Cn1c(CCCNC(=O)c2ccccc2)nc2ccccc21", "inhibition": 2}, {"smiles": "CC(=O)Nc1ccc(NC(=O)c2cc(C)nn2-c2ccccc2)cc1", "inhibition": 2}, {"smiles": "COc1ccc(-n2c(Cc3cccn3C)nnc2SCC(=O)Nc2cccc(Cl)c2)cc1", "inhibition": 2}, {"smiles": "O=C1CC(c2ccccc2)n2nc(NC(=O)c3ccccn3)nc2N1", "note": "(stereo not given)", "inhibition": 0}, {"smiles": "Nc1nnn(Cc2ccccc2)n1", "inhibition": 0}, {"smiles": "CN(CC(=O)Nc1ccccc1Cl)C(=O)COC(=O)CNC(=O)c1ccc(Br)o1", "inhibition": 0}, {"smiles": "CCCCNC(=O)Nc1ccnn1C1CCCCC1", "inhibition": 1}, {"smiles": "C=CCn1c(N)c(C(=O)OC(C)(C)C)c2nc3ccccc3nc21", "inhibition": 1}, {"smiles": "CCCCNC(=O)CN(C1CCCCC1)S(C)(=O)=O", "inhibition": 8}, {"smiles": "Cn1cnnc1Sc1nc2c(c(=O)n(C)c(=O)n2C)n1C", "inhibition": 0}, {"smiles": "Cn1c(C(=O)NCc2cccnc2)cc2sccc21", "inhibition": 0}, {"smiles": "CC(C)Cc1cc(C(=O)Nc2c(F)cc(F)cc2Br)no1", "inhibition": 0}, {"smiles": "CS(=O)(=O)NCC(c1cccnc1)N1CCN(c2ccc(F)cc2)CC1", "note": "(stereo not given)", "inhibition": 1}, {"smiles": "Cc1occc1C(=O)Nc1cccnc1", "inhibition": 16}, {"smiles": "O=S(=O)(NCCc1ccccn1)c1cccs1", "inhibition": 3}, {"smiles": "CCOC(=O)N1CCN(C(=O)c2ccc(N3C(=O)CCC3=O)cc2)CC1", "inhibition": 0}, {"smiles": "CN(C)c1ccc(/C=C/c2ccncc2)cc1", "inhibition": 1}, {"smiles": "c1nc(NCC2CCCO2)c2[nH]cnc2n1", "note": "(stereo not given)", "inhibition": 0}, {"smiles": "COC(=O)C(C)Sc1nnc2n(-c3cccc(C)c3)c(=O)c3c4c(sc3n12)CCCC4", "note": "(stereo not given)", "inhibition": 1}, {"smiles": "CCOC(=O)C1CCN(C(=O)Nc2ccc(Cl)cc2Cl)CC1", "inhibition": 0}, {"smiles": "O=C(C1CCN(S(=O)(=O)c2cccnc2)CC1)N1CCN(c2ccc(Cl)cc2)CC1", "inhibition": 0}, {"smiles": "CC(=O)N1CCc2cc(Br)cc(S(=O)(=O)NCCCN3CCCC(C)C3)c21", "note": "(stereo not given)", "inhibition": 2}]}]}
